# Calls of active or inactive are those of the source. Cut-off read from the data, not from the text of the source, unless noted: active = inhibition above about 80%; inactive = the rest. Non-standard residues stand in square brackets, D forms with d. Residues, ends and D or L forms follow the SMILES beside them. Dolaproine = CO[C@@H]([C@@H]1CCCN1)[C@@H](C)C(=O)O; Dil = CC[C@H](C)[C@H](NC)[C@@H](CC(=O)O)OC; NMeV = CN[C@H](C(=O)O)C(C)C
# Columns and labels:
# [1] = growth inhibition, single agent or in combination, cell-based, chromothripsis tumors, cisplatin or BGB combos (AID 1671449); conditions: LFS_MB_P medulloblastoma cells;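 note: cells exposed for 96 hours; 0% = vehicle DMSO and 100% = killing by high DMSO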
# [2] = growth inhibition, single agent and combos, cell-based, chromothripsis tumors, cisplatin or BGB combos (AID 1671450); conditions: HDN33 neuroblastoma cells, stronger effect = higher value;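 note: cells exposed to compound for four days; 0% = vehicle DMSO and 100% = cell killing by high DMSO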
# [3] = growth inhibition, single agents and combos, ICB984, cell-based, cisplatin or BGB combos, synergistic combos for chromothripsis tumors (AID 1671451; call rule not given here;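 note: cells exposed for 96 hours before readout; 0% = vehicle DMSO and 100% = killing by high DMSO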); conditions: ICB984 medulloblastoma cells, drug combinations, stronger effect = higher value
# [4] = growth inhibition, single agents and combos, LFS_MB_1R, cell-based, cisplatin or BGB combos, synergistic combos for chromothripsis tumors (AID 1671452); conditions: LFS_MB_1R medulloblastoma cells, stronger effect = higher value;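 note: cells exposed for 96 hours before readout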
# [5] = growth inhibition, single agents and combos, HTB85, cell-based, BGB or cisplatin IC20 combos, synergistic combos for chromothripsis tumors (AID 1671453); conditions: HTB85 osteosarcoma cells, drug combinations, stronger effect = higher value;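 note: cells exposed for 96 hours before readout; 0% = vehicle DMSO and 100% = high DMSO killing control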
# [6] = growth inhibition, single agents and combos, CRL2098, cell-based, BGB or cisplatin IC20 combos, synergistic combos for chromothripsis tumors (AID 1671454); conditions: CRL2098 osteosarcoma cells, drug combinations, stronger effect = higher value;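 note: cells exposed for 96 h before readout; 0% = vehicle DMSO and 100% = killing by high DMSO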
# [7] = growth inhibition, single agents and combos, HD-MB03, cell-based, BGB or cisplatin IC20 combos, synergistic combos for chromothripsis tumors (AID 1671455; in the data active = inhibition above about 83%;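 note: 0% = vehicle DMSO and 100% = high DMSO as cytotoxic control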); conditions: HD-MB03 medulloblastoma cells, stronger effect = higher value
# [8] = growth inhibition, single agents and combos, UWB1.289, cell-based, BGB or cisplatin combos, synergistic combos for chromothripsis tumors (AID 1671456); conditions: UWB1.289 ovarian carcinoma cells, stronger effect = higher value;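 note: cells exposed to compound for four days; 0% = vehicle DMSO and 100% = killing by high DMSO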
# [9] = growth inhibition, single agents and combos, LFS_MB_2R, cell-based, cisplatin combos, synergistic combos for chromothripsis tumors (AID 1671457); conditions: LFS_MB_2R medulloblastoma cells, stronger effect = higher value;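 note: cells exposed to compound for four days before readout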
# [10] = growth inhibition, MDA-MB-436, cell-based, BGB or cisplatin combos, synergistic combos for chromothripsis tumors (AID 1671458; call rule not given here;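 note: cells exposed for 96 hours; 0% = vehicle DMSO and 100% = killing by high DMSO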); conditions: MDA-MB-436 breast carcinoma growth inhibition, drug combinations, stronger effect = higher value
# [11] = UWB1.289_BRCA1 ovarian cancer growth, cell-based, BGB or cisplatin combinations (AID 1671459); conditions: UWB1.289 BRCA1 ovarian carcinoma, drug combinations, stronger effect = higher value
# [12] = drug combination toxicity in non-malignant astrocytes – cell-based, BGB or cisplatin IC20 combos, cytotoxicity control for chromothriptic childhood tumor combination screen (AID 1671460); conditions: Human astrocytes, viability inhibition, drug combinations, at 0.5 µM, stronger effect = higher value;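 note: cells exposed to compounds for 96 hours before viability readout; 0% = vehicle and 100% = killing control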
# [13] = BT084 cell growth, single and combined drugs, ICGC_MB145, cisplatin and BGB IC40 combos (AID 1671461); conditions: BT084 medulloblastoma cells, drug combinations, stronger effect = higher value;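 note: cells exposed to drugs for 96 hours; 0% = vehicle DMSO and 100% = high DMSO full killing control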
# [14] = RCMB18 cell growth, single agent and combined, cisplatin and BGB IC40 combos (AID 1671462); conditions: RCMB18 medulloblastoma cells, stronger effect = higher value;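 note: cells exposed to compound for four days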
# [15] = CRL1545 cell growth, single agent and combined, cisplatin and BGB IC20 combos (AID 1671464); conditions: CRL1545 osteosarcoma cells, stronger effect = higher value;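 note: cells exposed to compound for 96 hours before readout; 0% = vehicle DMSO and 100% = high DMSO killing control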
# [16] = galactose survival enhancers in mitochondrial complex I cybrids – cell-based, galactose medium, ATP luminescence, primary screen (AID 1645843;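 active = z-score of at least 1.8 in each of two replicates, scored against plate mean and spread of sample wells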;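 note: positive z means more ATP and so rescue of galactose-driven cybrid death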); conditions: complex I mutant cybrid cells, 72 h, stronger effect = higher value
# [17] = at 0.5 µM, stronger effect = higher value
# [18] = measured here: combination with BGB IC20, at 0.005 µM
# [19] = measured here: combination with BGB IC40, at 0.005 µM
# [20] = measured here: combination with BGB IC40, at 0.05 µM
# [21] = measured here: combination with cisplatin, at 0.5 µM, stronger effect = higher value
# [22] = measured here: combination with cisplatin, at 5 µM, stronger effect = higher value
# [23] = measured here: with BGB IC20 combination, at 0.5 µM
# [24] = measured here: with cisplatin IC20 combination, at 0.5 µM
# [25] = measured here: 5 uM single agent, at 5 µM
# [26] = measured here: combination with cisplatin, at 0.5 µM
# [27] = measured here: combination with cisplatin, at 5 µM
# [28] = measured here: with BGB IC20, at 0.5 µM
# [29] = measured here: with BGB IC20, at 5 µM
# [30] = measured here: with cisplatin IC20, at 0.5 µM
# [31] = measured here: with cisplatin IC20, at 5 µM
# [32] = measured here: combination with BGB at IC20, at 0.5 µM
# [33] = measured here: combination with cisplatin at IC20, at 0.5 µM
# [34] = measured here: combo with BGB at IC20, at 0.5 µM
# [35] = measured here: combo with cisplatin at IC20, at 0.5 µM
# [36] = measured here: inhibition with BGB combination, at 0.05 µM
# [37] = measured here: inhibition with cisplatin combination, at 0.05 µM
# [38] = measured here: BGB combination, at 0.5 µM
# [39] = measured here: BGB combination, at 5 µM
# [40] = measured here: cisplatin combination, at 0.5 µM
# [41] = measured here: cisplatin combination, at 5 µM
# [42] = BGB combination, concentration series, at 5 µM
# [43] = cisplatin combination, concentration series, at 5 µM
# [44] = measured here: combo with BGB IC20
# [45] = measured here: combo with cisplatin IC20
# [46] = cisplatin combination, at 0.5 µM
# [47] = measured here: BGB IC40 combination 0.05 uM, at 0.05 µM
# [48] = measured here: BGB IC40 combination, at 0.05 µM
smiles,measurement,setting,value
O=c1ccn(C2CC(O)C(CO)O2)c(=O)[nH]1 (centres undefined),inhibition,[1]; [17],-18.8% (inactive)
same,inhibition,[1]; [18],-7.41%
same,inhibition,[1]; [19],-27.4%
same,inhibition,[1]; [20],-29.5%
same,inhibition,[1]; [21],-37.9%
same,inhibition,[1]; [22],-35.5%
same,inhibition,"[2]; BGB combo, at 5 µM",-20.7%
same,inhibition,[2]; at 0.5 µM,-36.9% (inactive)
same,inhibition,"[2]; cisplatin combo, at 5 µM",-20.7%
same,inhibition,[2]; [23],-38.7%
same,inhibition,[2]; [24],-41.3%
same,inhibition,"[2]; single agent, at 5 µM",-10.1%
same,inhibition,"[3]; BGB IC20 combo, at 0.005 µM",4%
same,inhibition,"[3]; BGB IC40 combo, at 0.005 µM",-31.4%
same,inhibition,"[3]; BGB IC40 combo, at 0.05 µM",-22%
same,inhibition,[3]; at 0.5 µM,-20.1% (inactive)
same,inhibition,"[3]; cisplatin combo, at 0.05 µM",-25.4%
same,inhibition,"[3]; cisplatin combo, at 0.5 µM",-21.2%
same,inhibition,"[3]; cisplatin combo, at 5 µM",-29.4%
same,inhibition,[3]; [25],-22%
same,inhibition,[4]; at 0.5 µM,-29.6% (inactive)
same,inhibition,[4]; [20],-35%
same,inhibition,[4]; [26],-32.9%
same,inhibition,[4]; [27],-47.4%
same,inhibition,[5]; at 0.5 µM,-20.1% (inactive)
same,inhibition,[5]; [28],-39.5%
same,inhibition,[5]; [29],-39.3%
same,inhibition,[5]; [30],-5.42%
same,inhibition,[5]; [31],-49.8%
same,inhibition,"[5]; single agent, at 5 µM",-26.7%
same,inhibition,[6]; at 0.5 µM,-68.3% (inactive)
same,inhibition,[6]; [32],-48.5%
same,inhibition,[6]; [33],-72.4%
same,inhibition,[7]; at 0.5 µM,-3.73% (inactive)
same,inhibition,[7]; [34],-8.35%
same,inhibition,[7]; [35],-4.82%
same,inhibition,[8]; at 0.5 µM,0.16% (inactive)
same,inhibition,[8]; [36],-21%
same,inhibition,[8]; [37],-1.45%
same,inhibition,[9]; at 0.5 µM,-20.5% (inactive)
same,inhibition,[9]; [26],-18.3%
same,inhibition,[9]; [27],-78.5%
same,inhibition,[10]; at 0.5 µM,-14.8% (inactive)
same,inhibition,[10]; [38],-6.54%
same,inhibition,[10]; [39],-25.5%
same,inhibition,[10]; [40],-29.1%
same,inhibition,[10]; [41],-17%
same,inhibition,[11]; [42],-3.77%
same,inhibition,[11]; at 0.5 µM,0.57% (inactive)
same,inhibition,[11]; [43],10.4%
same,inhibition,[12],3.18% (inactive)
same,inhibition,[12]; [44],-6.85%
same,inhibition,[12]; [45],4.49%
same,inhibition,[13]; at 0.5 µM,-24.6% (inactive)
same,inhibition,[13]; [46],-0.373%
same,inhibition,"[13]; cisplatin combination, at 5 µM",1.74%
same,inhibition,[13]; [47],26.6%
same,inhibition,"[13]; single agent, at 5 µM",-10.6%
same,inhibition,[14]; at 0.5 µM,-15.4% (inactive)
same,inhibition,"[14]; cisplatin combo, at 5 µM",1.69%
same,inhibition,[14]; [48],3.1%
same,inhibition,[14]; [26],9.29%
same,inhibition,"[14]; single agent, at 5 µM",-204%
same,inhibition,[15]; at 0.5 µM,-20.7% (inactive)
same,inhibition,[15]; [23],-5.72%
same,inhibition,[15]; [24],-31.1%
same,inhibition,"[15]; single agent, at 0.05 µM",-46.2%
same,inhibition,"[15]; single agent, at 5 µM",-14.8%
COc1cccc(-n2cc(-c3ccnc(N(C)CCn4ccnc4)n3)cn2)c1,z-score,[16],1.84 (inactive)
Cc1nsc(NC(=O)N2CCCN(c3ccccc3)CC2)n1,z-score,[16],-0.19 (inactive)
CC(C)c1nc(Cn2cnc3sc4c(c3c2=O)CCCC4)cs1,z-score,[16],1.35 (inactive)
CC[C@H](C)[C@@H]([C@@H](CC(=O)N1CCC[C@H]1[C@H](OC)[C@@H](C)C(=O)N[C@@H](Cc1ccccc1)C(=O)O)OC)N(C)C(=O)[C@@H](NC(=O)[C@@H](NC)C(C)C)C(C)C (H-[NMeV]V[Dil][Dolaproine]F-OH),inhibition,[1]; [17],-34.4% (inactive)
same,inhibition,[1]; [18],-15%
same,inhibition,[1]; [19],-52.5%
same,inhibition,[1]; [20],-31.6%
same,inhibition,[1]; [21],-31.7%
same,inhibition,[1]; [22],13.5%
same,inhibition,"[2]; BGB combo, at 5 µM",68.3%
same,inhibition,[2]; at 0.5 µM,71.4% (inactive)
same,inhibition,"[2]; cisplatin combo, at 5 µM",69.6%
same,inhibition,[2]; [23],62.6%
same,inhibition,[2]; [24],60.4%
same,inhibition,"[2]; single agent, at 5 µM",96.5%
same,inhibition,"[3]; BGB IC20 combo, at 0.005 µM",-18.1%
same,inhibition,"[3]; BGB IC40 combo, at 0.005 µM",-4.8%
same,inhibition,"[3]; BGB IC40 combo, at 0.05 µM",21.2%
same,inhibition,[3]; at 0.5 µM,-6.87% (inactive)
same,inhibition,"[3]; cisplatin combo, at 0.05 µM",17.4%
same,inhibition,"[3]; cisplatin combo, at 0.5 µM",-3.43%
same,inhibition,"[3]; cisplatin combo, at 5 µM",-11.7%
same,inhibition,[3]; [25],-7.94%
same,inhibition,[4]; at 0.5 µM,-16.4% (inactive)
same,inhibition,[4]; [20],-34.7%
same,inhibition,[4]; [26],-7.82%
same,inhibition,[4]; [27],15.8%
same,inhibition,[5]; at 0.5 µM,55.8% (inactive)
same,inhibition,[5]; [28],69.6%
same,inhibition,[5]; [29],59.7%
same,inhibition,[5]; [30],20.4%
same,inhibition,[5]; [31],67.1%
same,inhibition,"[5]; single agent, at 5 µM",86.4%
same,inhibition,[6]; at 0.5 µM,35% (inactive)
same,inhibition,[6]; [32],36.6%
same,inhibition,[6]; [33],9.03%
same,inhibition,[7]; at 0.5 µM,43.8% (inactive)
same,inhibition,[7]; [34],44.1%
same,inhibition,[7]; [35],39.9%
same,inhibition,[8]; at 0.5 µM,20.2% (inactive)
same,inhibition,[8]; [36],-13%
same,inhibition,[8]; [37],-3.2%
same,inhibition,[9]; at 0.5 µM,-9.71% (inactive)
same,inhibition,[9]; [26],-31.2%
same,inhibition,[9]; [27],-10.7%
same,inhibition,[10]; at 0.5 µM,50.1% (inactive)
same,inhibition,[10]; [38],39.8%
same,inhibition,[10]; [39],58%
same,inhibition,[10]; [40],45.4%
same,inhibition,[10]; [41],73.6%
same,inhibition,[11]; [42],49.3%
same,inhibition,[11]; at 0.5 µM,26.4% (inactive)
same,inhibition,[11]; [43],53.2%
same,inhibition,[12],31.9% (inactive)
same,inhibition,[12]; [44],39.5%
same,inhibition,[12]; [45],19.9%
same,inhibition,[13]; at 0.5 µM,7.92% (inactive)
same,inhibition,[13]; [46],-4.86%
same,inhibition,"[13]; cisplatin combination, at 5 µM",-10.9%
same,inhibition,[13]; [47],-19.9%
same,inhibition,"[13]; single agent, at 5 µM",67.2%
same,inhibition,[14]; at 0.5 µM,-11.8% (inactive)
same,inhibition,"[14]; cisplatin combo, at 5 µM",17%
same,inhibition,[14]; [48],-3.82%
same,inhibition,[14]; [26],-17.8%
same,inhibition,"[14]; single agent, at 5 µM",17.3%
same,inhibition,[15]; at 0.5 µM,42.9% (inactive)
same,inhibition,[15]; [23],47.9%
same,inhibition,[15]; [24],39.4%
same,inhibition,"[15]; single agent, at 0.05 µM",-9.33%
same,inhibition,"[15]; single agent, at 5 µM",84.4%
